The results in this text go back to PubChem BioAssay (EPA / NIEHS).

In general, AC50 refers to the midpoint of the concentration-response curve, whichever way the signal moves.

The target in experiment [1] is Paired box protein Pax-6 (Homo sapiens) (UniProt P26367). The experiment is described as follows: ATG_Pax6_CIS: Attagene CIS-FACTORIAL HepG2 Assay for human Paired Box 6 (PAX6) (AID 2282956). Particulars: HepG2 CIS-FACTORIAL PAX6 reporter transcription, RNA readout; actives raise or lower the signal. In outline: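 Transient MRTU transfection of HepG2 → compound exposure 24 h → TriZol RNA, oligo(dT) RT → PCR, 6-FAM primer extension, HpaI cut → capillary electrophoresis; activity fitted both directions against DMSO.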

A short description of experiment [2]: ATG_PXRE_CIS: Attagene CIS-FACTORIAL HepG2 Assay for human Pregnane X Receptor Element (PXRE) (AID 2282957). The conditions noted are these: HepG2 Attagene CIS-FACTORIAL PXRE reporter, mRNA; actives raise or lower the signal. The essentials:
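Transiently transfected HepG2 cells were dosed and incubated for 24 h. RNA was then isolated, DNase-treated, reverse-transcribed and reporter sequences amplified. Labeled, HpaI-digested fragments were quantified by capillary electrophoresis against DMSO.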

A short description of experiment [3]: ATG_PPRE_CIS: Attagene CIS-FACTORIAL HepG2 Assay for human Peroxisome Proliferator-activated Response Element (PPRE) (AID 2282958). The conditions noted are these: HepG2 PPRE cis-element reporter, Attagene transcription factor profiling; actives raise or lower the signal. The essentials: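 Read-out: fluorescent reporter mRNA fragments resolved by capillary electrophoresis after RT-PCR. HepG2 cells carried transiently transfected PPRE-driven cis reporter constructs and were dosed for 24 h; gain or loss of signal fitted relative to DMSO.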

Experiment [4] in a line: ATG_RORE_CIS: Attagene CIS-FACTORIAL HepG2 Assay for human RAR-related Orphan Receptor Element (RORE) (AID 2282959). The conditions noted are these: HepG2 Attagene cis-factorial RORE reporter, mRNA; actives raise or lower the signal. The essentials: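 Readout: fluorescent reporter mRNA by RT-PCR plus capillary electrophoresis, 24 h after dosing transfected HepG2 cells. Endogenous transcription factor activity on a cis promoter element is measured. Gain or loss of signal fitted against DMSO.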

The nature of experiment [5]: ATG_Sox_CIS: Attagene CIS-FACTORIAL HepG2 Assay for human SRY-box transcription factor (SOX) (AID 2282960). Particulars: HepG2 Attagene cis-factorial SOX reporter, mRNA; actives raise or lower the signal. In outline:
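Read-out: fluorescent RT-PCR products of SOX1-linked reporter transcripts resolved by capillary electrophoresis, fitted bidirectionally against DMSO. Transiently transfected HepG2 cells, 24 h after chemical exposure, endogenous transcription factor activity.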

For experiment [6], the target named is Transcription factor Sp1 (Homo sapiens) (UniProt P08047). The experiment is described as follows: ATG_Sp1_CIS: Attagene CIS-FACTORIAL HepG2 Assay for human Specificity Protein 1 (Sp1) (AID 2282961). Particulars: HepG2 Sp1 cis-reporter transcription, actives raise or lower the signal. In outline: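 Read-out: fluorescence of 6-FAM-labeled, HpaI-digested RT-PCR products separated by capillary electrophoresis. HepG2 cells carried transfected cis-element reporter units and were exposed to chemicals for 24 h; gain or loss of signal fitted relative to DMSO.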

A short description of experiment [7]: ATG_SREBP_CIS: Attagene CIS-FACTORIAL HepG2 Assay for human Sterol Regulatory Element Binding (SREBP) (AID 2282962). The conditions noted are these: HepG2 Attagene cis-factorial SREBP reporter, mRNA; actives raise or lower the signal. The essentials:
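Transfected HepG2 (cis-regulated reporter library, endogenous TFs) → compound 24 h → total RNA → oligo(dT) RT → reporter-specific PCR → FAM primer extension, HpaI cut → CE fluorescence. Fit bidirectional vs DMSO.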

A short description of experiment [8]: ATG_TA_CIS: Attagene CIS-FACTORIAL HepG2 Assay for human TA Basal Promoter (AID 2282964). The conditions noted are these: HepG2 Attagene CIS-factorial TA basal promoter reporter; actives raise or lower the signal. In outline:
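Fluorescence from labelled RT-PCR reporter fragments, separated by capillary electrophoresis, gives the signal. Cells: HepG2 transiently carrying multiple reporter units, 24 h chemical dosing. Gain or loss relative to DMSO.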

Experiment [9] is described as follows: ATG_TCF_b_cat_CIS: Attagene CIS-FACTORIAL HepG2 Assay for human T-Cell-Factor with beta-catenin (TCF/b-cat) (AID 2282965). Particulars: HepG2 TCF/beta-catenin cis-reporter transcription, actives raise or lower the signal. In outline: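 Measured: reporter mRNA in HepG2 transiently transfected with cis-promoter reporter units, 24 h after chemical addition. Fitting was bidirectional, DMSO as negative control.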

Experiment [10] can be described thus: ATG_TAL_CIS: Attagene CIS-FACTORIAL HepG2 Assay for human TAL Basal Promoter (AID 2282966).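 Further: background control endpoint measuring basal TAL promoter reporter mRNA not a specific factor.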 Particulars: HepG2 Attagene cis-factorial TAL promoter reporter; actives raise or lower the signal. The essentials:
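Readout: reporter mRNA, fluorescence by CE. System: HepG2, transient multi-reporter transfection, endogenous TF activity. Exposure: 24 h. Analysis: bidirectional, DMSO-normalized; background control.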

A short description of experiment [11]: ATG_TGFb_CIS: Attagene CIS-FACTORIAL HepG2 Assay for human Transforming Growth Factor (TGF) (AID 2282967). The conditions noted are these: HepG2 Attagene CIS TGFb reporter, mRNA transcription; actives raise or lower the signal. In outline:
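Bidirectional fitting relative to DMSO gave the endpoint. Underlying data: reporter mRNA from HepG2 cells carrying transiently transfected cis-regulated reporter constructs, harvested 24 h after dosing and analyzed by RT-PCR and capillary electrophoresis.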

Experiment [12] can be described thus: ATG_VDRE_CIS: Attagene CIS-FACTORIAL HepG2 Assay for human Vitamin D Receptor Element (VDRE) (AID 2282968). The conditions noted are these: HepG2 VDRE cis-reporter transcription, actives raise or lower the signal. In outline:
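In transiently transfected HepG2 liver cells, gain or loss of reporter mRNA after 24 h exposure is scored relative to DMSO, using fluorescence detection by capillary electrophoresis of RT-PCR products.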

Experiment [13] has as its target Nuclear receptor subfamily 1 group I member 3 (Homo sapiens) (UniProt Q14994). As to the kind of experiment: ATG_CAR_TRANS: Attagene TRANS-FACTORIAL HepG2 Assay for human Constitutive Androstane Receptor (CAR) (AID 2282969; active means hit-call score of the fitted dose curve at least 0.9, where 1 is the maximum;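 further: activators raise reporter mRNA above DMSO so AC50 marks induction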). The conditions noted are these: HepG2 Attagene TRANS-FACTORIAL CAR reporter. The essentials:
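Readout is reporter mRNA induction, quantified by fluorescent primer extension and capillary electrophoresis after RT-PCR. Cells were HepG2 transiently carrying chimeric NR-Gal4 constructs with GAL4-UAS reporters, treated for 24 h; activity scored upward from DMSO.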

Experiment [14] concerns the target Estrogen receptor (Homo sapiens) (UniProt P03372). As to the kind of experiment: ATG_ERa_TRANS: Attagene TRANS-FACTORIAL HepG2 Assay for human Estrogen Receptor alpha (ERa) (AID 2282970; active means hit-call score of the fitted dose curve at least 0.9, where 1 is the maximum). Particulars: HepG2 Attagene TRANS ERa GAL4 reporter, mRNA. In outline: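 Transactivation via ERa-Gal4 chimera in HepG2; 24 hour incubation; reporter mRNA detected by fluorescence RT-PCR and capillary electrophoresis.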

Experiment [15] in a line: ATG_GAL4_TRANS: Attagene TRANS-FACTORIAL HepG2 Assay for GAL4 (Internal Marker) (AID 2282976; active means hit-call score of the fitted dose curve at least 0.9, where 1 is the maximum). Particulars: HepG2 Attagene TRANS GAL4 internal marker reporter. In outline:
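Fluorescence from capillary electrophoresis of labelled RT-PCR products quantifies reporter mRNA induction after 24 h dosing of HepG2 cells carrying transfected GAL4-UAS reporter transcription units. Vehicle DMSO serves as baseline.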

For experiment [16], the target named is Estrogen-related receptor gamma (Homo sapiens) (UniProt P62508). As to the kind of experiment: ATG_ERRg_TRANS: Attagene TRANS-FACTORIAL HepG2 Assay for human Estrogen-Related Receptor gamma (ERRg) (AID 2282977; active means hit-call score of the fitted dose curve at least 0.9, where 1 is the maximum;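 further: hits increase reporter signal over DMSO so potencies reflect activators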). The conditions noted are these: HepG2 Attagene TRANS reporter, ERRg transactivation. In outline: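 HepG2 cells transiently transfected with multiplexed GAL4-UAS reporter units and chimeric NR-Gal4 constructs were exposed to test chemicals for 24 h. Reporter mRNA was measured by RT-PCR, 6-FAM primer extension, HpaI digestion and capillary electrophoresis; gain-of-signal versus DMSO.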

Experiment [17] addresses Signal transducer and activator of transcription 3 (Homo sapiens) (UniProt P40763). The experiment is described as follows: ATG_STAT3_CIS: Attagene CIS-FACTORIAL HepG2 Assay for human Signal Transducer and Activator of Transcription 3 (STAT3) (AID 2282963). The conditions noted are these: HepG2, Attagene cis-factorial STAT3 reporter transcription; actives raise or lower the signal. The essentials: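 After a 24 h compound incubation, total RNA from MRTU-transfected HepG2 cells was converted to cDNA and reporter sequences PCR-amplified, labelled and profiled by capillary electrophoresis. Gain and loss of signal were referenced to DMSO.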

The target in experiment [18] is Steroid hormone receptor ERR1 (Homo sapiens) (UniProt P11474). The experiment is described as follows: ATG_ERRa_TRANS: Attagene TRANS-FACTORIAL HepG2 Assay for human Estrogen-Related Receptor alpha (ERRa) (AID 2282971; active means hit-call score of the fitted dose curve at least 0.9, where 1 is the maximum). The conditions noted are these: HepG2 Attagene TRANS reporter, ERRa transactivation. The essentials: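 HepG2 cells were transiently transfected with multiple GAL4-UAS reporter units, then dosed with compound for 24 h. Total RNA was reverse-transcribed, reporter cDNA PCR-amplified and fluorescently labelled, and fragments resolved by capillary electrophoresis; induction was compared with DMSO.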

Experiment [19] deals with X-box-binding protein 1 (Homo sapiens) (UniProt P17861). The experiment is described as follows: ATG_Xbp1_CIS: Attagene CIS-FACTORIAL HepG2 Assay for human X-box Binding Protein 1 (XBP1) (AID 2282972). The conditions noted are these: HepG2 XBP1 cis-element reporter, Attagene multiplex; actives raise or lower the signal. The essentials:
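HepG2, transient MRTU transfection (cis-promoter driven), 24 h compound exposure. Total RNA → oligo(dT) RT → PCR → 6-FAM labeling → HpaI cut → CE. Bidirectional fit vs DMSO.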

Experiment [20] in a line: ATG_M_19_TRANS: Attagene TRANS-FACTORIAL HepG2 Assay for M19 Transcription Factor (Internal Marker) (AID 2282974; active means hit-call score of the fitted dose curve at least 0.9, where 1 is the maximum). The conditions noted are these: HepG2 Attagene TRANS-FACTORIAL M19 internal marker reporter. The essentials: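 24 h chemical exposure of transiently transfected HepG2 (MRTU library). RNA → oligo(dT) RT → PCR → 6-FAM labelling → HpaI cut → CE fluorescence. Positive-direction fit vs DMSO baseline; background internal-marker readout.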

The structures appear in SMILES notation. Records with an inconclusive call do not appear. Calls of active or inactive are those of the source. How the source made its calls, unless noted: active means hit-call score of the fitted dose curve at least 0.9, where 1 is the maximum; inactive means score below 0.9.

Sequence of Paired box protein Pax-6 (Homo sapiens) (P26367 whole entry, looked up): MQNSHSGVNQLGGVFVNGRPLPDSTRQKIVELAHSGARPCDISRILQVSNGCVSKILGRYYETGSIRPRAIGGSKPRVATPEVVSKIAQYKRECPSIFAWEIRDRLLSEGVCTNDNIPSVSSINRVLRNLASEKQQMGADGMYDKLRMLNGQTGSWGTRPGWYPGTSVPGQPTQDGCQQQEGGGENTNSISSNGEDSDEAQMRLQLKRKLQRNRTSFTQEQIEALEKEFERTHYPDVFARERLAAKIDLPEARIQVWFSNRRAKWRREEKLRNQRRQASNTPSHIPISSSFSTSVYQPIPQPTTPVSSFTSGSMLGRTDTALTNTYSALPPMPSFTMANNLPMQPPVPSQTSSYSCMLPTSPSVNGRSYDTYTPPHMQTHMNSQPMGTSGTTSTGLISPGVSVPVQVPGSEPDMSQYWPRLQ
Sequence of Estrogen receptor (Homo sapiens) (P03372 whole entry, looked up, the tested form may be a part): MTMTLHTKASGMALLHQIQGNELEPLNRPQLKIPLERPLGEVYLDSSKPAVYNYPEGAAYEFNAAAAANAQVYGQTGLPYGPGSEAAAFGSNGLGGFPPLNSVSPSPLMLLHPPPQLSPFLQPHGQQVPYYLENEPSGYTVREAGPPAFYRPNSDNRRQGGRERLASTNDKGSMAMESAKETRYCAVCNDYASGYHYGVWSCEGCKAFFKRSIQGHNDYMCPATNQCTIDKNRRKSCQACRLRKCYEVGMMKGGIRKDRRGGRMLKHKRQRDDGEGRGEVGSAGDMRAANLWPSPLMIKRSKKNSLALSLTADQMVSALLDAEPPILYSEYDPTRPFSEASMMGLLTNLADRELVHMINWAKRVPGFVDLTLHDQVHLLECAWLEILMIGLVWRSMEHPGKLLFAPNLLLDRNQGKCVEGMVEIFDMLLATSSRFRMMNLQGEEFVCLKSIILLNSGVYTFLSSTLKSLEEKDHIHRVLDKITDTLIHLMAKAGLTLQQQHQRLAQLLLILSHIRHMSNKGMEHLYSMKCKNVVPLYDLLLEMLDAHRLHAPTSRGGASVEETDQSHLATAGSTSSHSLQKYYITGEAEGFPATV
Sequence of X-box-binding protein 1 (Homo sapiens) (P17861 whole entry, looked up): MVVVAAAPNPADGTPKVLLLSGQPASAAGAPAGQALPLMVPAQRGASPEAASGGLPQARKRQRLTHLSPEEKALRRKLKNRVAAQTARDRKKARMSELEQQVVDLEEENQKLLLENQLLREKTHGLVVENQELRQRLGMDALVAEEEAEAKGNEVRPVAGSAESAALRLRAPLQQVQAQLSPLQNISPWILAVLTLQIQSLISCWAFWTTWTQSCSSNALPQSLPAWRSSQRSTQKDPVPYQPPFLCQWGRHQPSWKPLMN
Sequence of Estrogen-related receptor gamma (Homo sapiens) (P62508 whole entry, looked up, the tested form may be a part): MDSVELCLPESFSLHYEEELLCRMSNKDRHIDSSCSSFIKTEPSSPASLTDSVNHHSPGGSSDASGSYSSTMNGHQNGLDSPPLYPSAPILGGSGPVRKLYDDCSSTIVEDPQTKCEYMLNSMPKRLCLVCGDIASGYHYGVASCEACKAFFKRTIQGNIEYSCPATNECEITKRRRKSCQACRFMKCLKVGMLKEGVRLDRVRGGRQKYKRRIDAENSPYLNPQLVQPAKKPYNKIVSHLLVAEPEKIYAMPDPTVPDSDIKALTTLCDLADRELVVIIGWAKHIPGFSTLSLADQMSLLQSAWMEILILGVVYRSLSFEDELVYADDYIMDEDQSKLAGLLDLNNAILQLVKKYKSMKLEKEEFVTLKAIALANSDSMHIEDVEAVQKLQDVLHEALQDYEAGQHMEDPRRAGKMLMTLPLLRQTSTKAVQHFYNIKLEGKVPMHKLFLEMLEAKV
Sequence of Signal transducer and activator of transcription 3 (Homo sapiens) (P40763 whole entry, looked up): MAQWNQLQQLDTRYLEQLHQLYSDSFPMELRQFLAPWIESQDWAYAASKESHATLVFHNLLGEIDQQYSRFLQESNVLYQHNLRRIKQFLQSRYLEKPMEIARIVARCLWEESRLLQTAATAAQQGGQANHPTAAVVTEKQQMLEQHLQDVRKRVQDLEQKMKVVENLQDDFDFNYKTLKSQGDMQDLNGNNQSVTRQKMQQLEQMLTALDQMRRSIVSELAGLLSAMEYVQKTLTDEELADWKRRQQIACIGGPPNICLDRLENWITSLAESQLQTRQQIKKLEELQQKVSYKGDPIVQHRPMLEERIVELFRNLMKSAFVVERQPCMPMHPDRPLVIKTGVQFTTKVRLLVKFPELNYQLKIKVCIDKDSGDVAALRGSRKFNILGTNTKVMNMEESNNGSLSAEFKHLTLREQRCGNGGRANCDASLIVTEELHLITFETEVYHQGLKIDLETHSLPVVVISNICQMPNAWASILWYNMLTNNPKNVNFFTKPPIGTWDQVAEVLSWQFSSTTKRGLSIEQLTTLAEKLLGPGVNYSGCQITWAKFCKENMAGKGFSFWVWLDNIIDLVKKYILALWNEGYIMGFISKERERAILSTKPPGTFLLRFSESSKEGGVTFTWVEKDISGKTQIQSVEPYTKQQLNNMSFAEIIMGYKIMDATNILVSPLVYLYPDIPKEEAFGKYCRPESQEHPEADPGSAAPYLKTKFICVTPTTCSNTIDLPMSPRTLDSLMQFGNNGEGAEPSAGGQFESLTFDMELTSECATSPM
Sequence of Transcription factor Sp1 (Homo sapiens) (P08047 whole entry, looked up): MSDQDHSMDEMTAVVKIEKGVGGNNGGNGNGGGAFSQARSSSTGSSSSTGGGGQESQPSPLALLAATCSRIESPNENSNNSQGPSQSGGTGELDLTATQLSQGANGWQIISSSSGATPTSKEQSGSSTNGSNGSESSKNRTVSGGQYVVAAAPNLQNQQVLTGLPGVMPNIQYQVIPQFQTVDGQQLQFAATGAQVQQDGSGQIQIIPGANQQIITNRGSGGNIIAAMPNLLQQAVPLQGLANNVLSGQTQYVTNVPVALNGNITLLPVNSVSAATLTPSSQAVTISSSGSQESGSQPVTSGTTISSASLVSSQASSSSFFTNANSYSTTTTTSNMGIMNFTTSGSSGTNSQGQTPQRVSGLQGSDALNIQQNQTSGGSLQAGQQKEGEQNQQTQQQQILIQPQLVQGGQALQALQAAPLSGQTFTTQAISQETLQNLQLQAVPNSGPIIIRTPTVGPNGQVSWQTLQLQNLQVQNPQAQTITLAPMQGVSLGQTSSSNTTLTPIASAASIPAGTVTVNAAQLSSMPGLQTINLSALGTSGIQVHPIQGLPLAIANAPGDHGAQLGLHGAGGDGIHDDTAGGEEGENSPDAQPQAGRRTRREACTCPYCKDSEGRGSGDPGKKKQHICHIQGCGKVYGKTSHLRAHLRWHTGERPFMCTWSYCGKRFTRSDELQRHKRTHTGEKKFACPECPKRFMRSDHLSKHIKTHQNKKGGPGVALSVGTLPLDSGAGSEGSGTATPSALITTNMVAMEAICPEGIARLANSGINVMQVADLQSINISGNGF
Sequence of Nuclear receptor subfamily 1 group I member 3 (Homo sapiens) (Q14994 whole entry, looked up, the tested form may be a part): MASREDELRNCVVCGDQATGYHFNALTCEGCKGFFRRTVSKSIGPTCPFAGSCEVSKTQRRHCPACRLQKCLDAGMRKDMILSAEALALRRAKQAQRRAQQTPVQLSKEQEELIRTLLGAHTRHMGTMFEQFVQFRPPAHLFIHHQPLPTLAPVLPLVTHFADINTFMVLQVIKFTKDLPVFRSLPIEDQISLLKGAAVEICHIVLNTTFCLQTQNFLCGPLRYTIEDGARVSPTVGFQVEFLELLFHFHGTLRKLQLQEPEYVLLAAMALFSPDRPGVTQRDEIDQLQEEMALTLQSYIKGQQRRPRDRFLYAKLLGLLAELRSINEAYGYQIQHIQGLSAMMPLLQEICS
Sequence of Steroid hormone receptor ERR1 (Homo sapiens) (P11474 whole entry, looked up, the tested form may be a part): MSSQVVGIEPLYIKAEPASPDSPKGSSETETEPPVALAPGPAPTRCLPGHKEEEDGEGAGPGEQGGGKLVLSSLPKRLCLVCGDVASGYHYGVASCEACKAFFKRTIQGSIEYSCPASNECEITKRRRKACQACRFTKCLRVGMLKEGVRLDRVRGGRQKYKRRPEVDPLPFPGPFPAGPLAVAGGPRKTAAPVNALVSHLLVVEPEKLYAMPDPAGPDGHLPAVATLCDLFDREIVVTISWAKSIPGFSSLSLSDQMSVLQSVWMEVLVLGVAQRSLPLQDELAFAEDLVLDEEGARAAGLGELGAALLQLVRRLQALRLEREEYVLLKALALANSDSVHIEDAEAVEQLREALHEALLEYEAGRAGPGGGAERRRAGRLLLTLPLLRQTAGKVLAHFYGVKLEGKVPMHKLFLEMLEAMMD

Take `C1=Cc2ccccc2C1`: the outcome in [1], in experiment [3], in experiment [4], in [5], in [6] and in experiment [7] was inactive. Further, the compound was classed as inactive in [8], in experiment [9], in [10], in [11], in [12] and in experiment [13]. For the same compound, the compound was classed as inactive in experiment [15] and in experiment [16]. In addition, the results for the AC50 in experiment [2] and in experiment [14] were 9.16 µM (active) and 65.8 µM (active), respectively.

Regarding `O=C(Nc1ccccc1)c1ccccc1O`, the call in [1], in experiment [4], in [5], in experiment [6], in experiment [7] and in [17] was inactive. Further, the call in experiment [9], in [10], in [11], in experiment [18] and in experiment [16] was inactive. For the same compound, the AC50 in experiment [2] was 27.4 µM (active); in experiment [3], 100 µM (active); in experiment [14], 27.2 µM (active); in experiment [19], 44.4 µM (active).

On to `Nc1ncn([C@@H]2O[C@H](CO)[C@@H](O)[C@H]2O)c(=O)n1`, for which the compound was classed as inactive in [1], in experiment [2], in [3], in experiment [4], in experiment [5] and in experiment [6]. Besides, the compound was called inactive in experiment [7], in [17], in experiment [8], in experiment [11], in [13] and in [14]. Besides, the compound was called inactive in experiment [19], in experiment [20] and in experiment [16].

As for `CC(C)(C)c1n[nH]c(=O)n(N)c1=O`, the compound was classed as inactive in [1], in experiment [2], in experiment [3], in experiment [4], in experiment [5] and in experiment [6]. The compound was called inactive in [7], in experiment [17], in experiment [8], in experiment [10], in [11] and in experiment [12]. Besides, the outcome in experiment [19], in experiment [20], in experiment [15] and in experiment [16] was inactive.
